Experimental findings from PubChem BioAssay (NCI) are described below.

The panel holds about 83,000 compounds, 20% with a hit somewhere; the sample as a whole holds those more often.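 Values shown are percent growth following 48 h exposure of cells in 96-well plates to a single concentration of compound; below 10 was considered active.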 A number with no mark means an inactive call. Calls of active or inactive are those of the source.

The test system of the assay is HL-60(TB) leukemia. The experiment in a line: NCI-60 one-dose screen, 48 h (100 = growth as untreated, 0 = no growth, -100 = all killed). As to conditions: 10 µM unless noted.
Take `CC(=O)Nc1ccc2c(c1)C(N1CC3CCC(CC3)C1)c1ccccc1-2` (stereo not given): the growth is 52.3%. Turning to `O=C(c1ccc(/C=C/c2n[nH]c3ccccc23)cc1)N1CCNCC1`, the growth is 31.7%. Regarding `CCN(CCC#N)c1ccccc1`, the growth was 98.1%. On to `NC(=S)N/N=C/c1cc(-c2cccc(N)c2)ccn1`, for which the growth was -12% (active). Then `C=C(C)[C@@H]1CC[C@]2(c3nnc(-c4ccncc4)o3)CC[C@]3(C)[C@H](CC[C@@H]4[C@@]5(C)CCC(=O)NC(C)(C)[C@@H]5CC[C@]43C)[C@@H]12`, with 115%; and `COc1cccc(C(=O)NC(c2ccc(C)cc2)c2cc(Cl)c3cccnc3c2O)c1` (stereo not given), with 4.15% (active); and `CCCCNC(=O)Oc1ccc(/C(=C(\C)c2ccc(Cl)cc2)c2ccc(OCCN3CCCCC3)cc2)cc1`, with 64.9%.

For `CN(Cc1cnc2nc(N)nc(N)c2n1)c1ccc(C(=O)NC(CCC(=O)O)C(=O)O)cc1` (stereo not given), the growth is 29.5%. Consider `Cn1cc(-c2csc(-c3cn(C)c4ccc(Br)cc34)n2)c2cnccc21`, for which the growth is -58.4% (active). On to `Cc1ccc(S(=O)(=O)N(c2ccc(Cl)cc2)c2ccc(Br)cc2C(=O)O)cc1`, for which the growth was 110%. For the compound `Cl.Fc1c[c-]c(-c2ccccn2)c(F)c1.[Pt].c1ccc([PH+](CC[PH+](c2ccccc2)c2ccccc2)c2ccccc2)cc1`, the growth is -29.2% (active). Take `O=C(/C=C1\C(=O)N(Cc2ccccc2)c2ccccc21)c1ccc(OCCN2CCCCC2)cc1`: the growth is 7.79% (active).

Take `Cc1cc(C)cc(Nc2ccc([N+](=O)[O-])c(NCCN3CCOCC3)n2)c1`: the growth is -13.9% (active). As to `CCN(CC)CC(O)COc1c(Br)c(Br)c(Br)c2c1OC(C)(C)C2` (stereo not given), the growth is 14%. As to `N#CCc1ncc(-c2ccc(C(F)(F)F)cc2)c(NC2CCCCCC2)n1`, the growth was -28.4% [100 µM] (active). With `CNC(=O)c1cccc(Cn2nc(C)c(NC(=O)c3ccc(COc4ccc(C(F)(F)F)cc4C)cc3)c2C)c1`, the growth was 47.1%.

As for `CCCCCC/C=C\CCCCCCCCOc1ccc(CCOP(=O)(O)OCC[N+](C)(C)C)cc1`, the growth was -15.1% (active).

With `COc1cc2c(cc1OC)C(=O)C(Br)CC2` (stereo not given), the growth was 27.3%. Consider `COc1cccc(-c2nc(-c3ccc(NS(=O)(=O)c4ccccc4)cc3)[nH]c2-c2ccnc(Br)c2)c1`, for which the growth was -11.5% (active). `COc1cc2c(c(O)c1Br)C(=O)c1c(O)cc(C[C@H](C)O)cc1[C@H]2[C@H]1c2cc(C[C@H](C)O)cc(O)c2C(=O)c2c1cc(OC)c(Br)c2O`: the growth was -28% (active). As to `C[N+]1=C(/C=C/c2ccccc2Cl)C(C)(C)c2ccccc21`, the growth was 53.5%. With `C=C(C)[C@@H]1CC[C@]2(C(=O)N3CCN(C)CC3)CC[C@]3(C)[C@H](CC[C@@H]4[C@@](C)(CCC(=O)O)[C@H](C(=C)C)CC[C@]43C)[C@@H]12`, the growth is 82.5%. For `O=C1/C(=C/c2ccc([N+](=O)[O-])o2)Oc2ccc(Cl)cc21`, the growth is -21.3% (active). Regarding `C#Cc1cccc(Nc2nc3ccc([N+](=O)[O-])cc3nc2Nc2cccc(C#C)c2)c1`, the growth was -33.9% (active). The same measure for `Cc1ccc(-c2nn(Cc3cn(-c4cc(C)nc5ccccc45)nn3)c3ncnc(N)c23)cc1`: 83.1%.

For `CCOC(=O)c1csc(NC(=O)COc2ccc(/C=C3\Oc4ccccc4C3=O)cc2)n1`, the growth was 7.24% (active).

For the compound `O=C(Nc1cc(Cl)ccc1O)c1ccccc1Nc1ccnc(C(F)(F)F)c1`, the growth was -38.1% (active).

As to `O=C(CSc1nc2c(n1Nc1ccccc1)-c1ccccc1SC2)Nc1nccs1`, the growth is 102%. The same measure for `N#Cc1c(N)n2c(nc1=Nc1ccc([N+](=O)[O-])cc1)sc1cc(Cl)ccc12`: 117%; for `O=S(=O)(NCCCNc1cc(-c2cn(-c3ccccc3)nc2-c2cccc(O)c2)ccn1)c1ccc(Br)cc1`: -13.1% (active). As for `Cc1nn(-c2ccccc2)c(N)c1N=C1NC(=O)/C(=C/c2ccc(Cl)cc2)S1`, the growth was 74.3%. Take `COC(=O)c1ccc(C)cc1`: the growth is 106%. In the case of `CC1C(c2ccccc2)OCCN1C(=S)Nc1ccc(S(=O)(=O)N2CCCCC2)cc1` (stereo not given), the growth was 89.1%.

As for `COc1cc(C)c(Cc2cnc(N)nc2N)cc1OC`, the growth is 129%. Turning to `Clc1ccc(-c2cn(-c3ccccc3)c(-c3ccccc3)n2)cc1`, the growth was 47.5%. In the case of `C=C(C)C1CCC2(C)OC2C1` (stereo not given), the growth is 95.6%. Then `O=C(CN1CCOCC1)Nc1ccc2ncnc(Nc3ccc(OCc4cccc(F)c4)c(Cl)c3)c2c1`, with 75.2%; and `Cc1ccc(-c2cnc3sc(C(=O)NCCc4ccccc4)c(C)n23)cc1`, with 97.9%. As for `CN(C(=O)NCc1cccc(F)c1Cl)[C@H](COC(=O)Nc1cc2ccccc2cn1)CC(O)CO` (stereo not given in full), the growth is 90.5%. Take `CN1CCN(c2cc(Nc3cc(C4CC4)[nH]n3)nc(Nc3ccc(CC(=O)NCc4cccc(F)c4)cc3)n2)CC1`: the growth is 19.9%.
